Reference: PubChem BioAssay (NCI)
This is part of a sample that, as a whole, favours compounds with a hit. Of some 79,000 tested, about 15% had one in any assay. Calls of active or inactive are those of the source. No stated cut-off is given here; in the data, active means growth inhibition above about 70%; inactive means the rest.

Assay: NCI Yeast Anticancer Drug Screen. Data for the mgt1 strain (AID 153)
Conditions: S. cerevisiae mgt1 mutant growth inhibition, hits give high values
Method: Growth inhibition of yeast strains with defined genetic alterations is measured as a screen for potential anti-cancer activity. Selected strains with alterations in DNA damage repair or cell cycle control were exposed to compounds and growth inhibition was measured relative to vehicle treated controls. The strain used in this assay is mgt1

Measured: growth inhibition

CCCCCCCCCCCCNC(C)=O
inactive: at 1.2 µM -2% | at 3.7 µM -6% | at 11.0 µM -5% | at 33.0 µM -14% | at 100.0 µM 14%

COc1ccc(NC(=O)CC2SC(=Nc3ccccc3C)NC2=O)c([N+](=O)[O-])c1 (stereo not given)
inactive: at 1.2 µM -2% | at 3.7 µM 1% | at 11.0 µM 1% | at 33.0 µM 12%
active: at 100.0 µM 99%

Cc1cccc(/C=N/NC(=S)N2CCCC2)n1
inactive: at 1.2 µM -13% | at 3.7 µM -14% | at 11.0 µM 18%
active: at 33.0 µM 94% | at 100.0 µM 96%

COc1ccc(N=CN(C)C)c(C)c1
inactive: at 1.2 µM -40% | at 3.7 µM -51% | at 11.0 µM -43%
active: at 33.0 µM 93% | at 100.0 µM 95%

CCc1c[n+]([O-])c(C)cc1[N+](=O)[O-]
inactive: at 1.2 µM -2% | at 3.7 µM -2% | at 11.0 µM -2% | at 33.0 µM 17% | at 100.0 µM 22%

O=[N+]([O-])c1cc[n+]([O-])cc1
inactive: at 1.2 µM -1% | at 3.7 µM -4% | at 11.0 µM -3% | at 33.0 µM -16%
active: at 100.0 µM 99%

CC[N+]1(C)CCC(O)(c2ccc(OC)cc2)C(C(=O)c2ccc(OC)cc2)C1 (stereo not given)
inactive: at 1.2 µM -39% | at 3.7 µM -52% | at 11.0 µM -54% | at 33.0 µM -54% | at 100.0 µM -44%

COc1cc(O)c(O)c(C(C)(C)C)c1
inactive: at 1.2 µM -2% | at 3.7 µM -2% | at 11.0 µM 4% | at 33.0 µM 24% | at 100.0 µM 12%
